# Laboratory results taken from publication PMC7862700, “An all-to-all approach to the identification of sequence-specific readers for epigenetic DNA modifications on cytosine”.
# What was measured:
# Assay in all cases: DAPPL (digital affinity profiling via proximity ligation, sequencing); 10 mM Tris-HCl pH 7.5, 50 mM NaCl, 1 mM DTT, 4% glycerol, room temperature, 30 min; GST-TFs on glutathione beads, 16-mer random dsDNA library, 0.1% formaldehyde crosslink after washing; high values mean tight binding
# [1] = molecular target: HSF1 (Homo sapiens, UniProt Q00613 1-529); conditions: protein: recombinant; tags: N-terminal GST; chain copies: 3; dsDNA, one strand shown
# Outline: (§1)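 Binding signal is each hexamer's read frequency for a factor divided by its frequency in the tag-only sample. The factors were GST-fused human transcription factors from yeast, captured on glutathione beads, DNA-barcoded and pooled with that sample. Pools were incubated with 200 nmole of a random double-stranded 16-mer DNA library in Tris/NaCl/DTT/glycerol buffer at room temperature for 30 min, then washed, crosslinked with 0.1% formaldehyde, proximity-ligated with BsaI/T4 ligase (1 h, 37 °C), PCR-amplified and sequenced on an Illumina NextSeq500.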
# [2] = molecular target: ELF4 (Homo sapiens, UniProt Q99607 1-663); conditions: protein: recombinant; tags: N-terminal GST; dsDNA, one strand shown
# Outline: as §1
# [3] = molecular target: CRX (Homo sapiens, UniProt O43186 1-299); conditions: protein: recombinant; tags: N-terminal GST; dsDNA, one strand shown
# Outline: as §1
# [4] = molecular target: T1, ERF (Homo sapiens, UniProt P50548 1-548); conditions: protein: recombinant; tags: N-terminal GST; dsDNA, one strand shown
# T1 sequence: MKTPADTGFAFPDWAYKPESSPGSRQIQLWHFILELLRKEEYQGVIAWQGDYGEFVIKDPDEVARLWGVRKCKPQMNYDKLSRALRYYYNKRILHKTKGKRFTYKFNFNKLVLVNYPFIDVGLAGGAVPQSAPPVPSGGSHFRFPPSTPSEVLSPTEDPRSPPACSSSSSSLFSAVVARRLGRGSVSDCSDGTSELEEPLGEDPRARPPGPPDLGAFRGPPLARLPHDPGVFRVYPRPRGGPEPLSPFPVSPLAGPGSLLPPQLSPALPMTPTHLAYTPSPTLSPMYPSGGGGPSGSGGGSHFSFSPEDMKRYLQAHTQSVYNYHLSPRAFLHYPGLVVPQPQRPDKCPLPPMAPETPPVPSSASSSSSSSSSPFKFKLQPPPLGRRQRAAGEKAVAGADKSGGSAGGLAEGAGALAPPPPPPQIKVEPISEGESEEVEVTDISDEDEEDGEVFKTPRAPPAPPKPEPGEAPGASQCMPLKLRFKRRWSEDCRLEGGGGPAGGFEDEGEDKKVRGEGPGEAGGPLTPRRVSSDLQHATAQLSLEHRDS
# Outline: as §1
# [5] = molecular target: T2, ETV3L (Homo sapiens, UniProt Q6ZN32 1-361); conditions: protein: recombinant; tags: N-terminal GST; dsDNA, one strand shown
# T2 sequence: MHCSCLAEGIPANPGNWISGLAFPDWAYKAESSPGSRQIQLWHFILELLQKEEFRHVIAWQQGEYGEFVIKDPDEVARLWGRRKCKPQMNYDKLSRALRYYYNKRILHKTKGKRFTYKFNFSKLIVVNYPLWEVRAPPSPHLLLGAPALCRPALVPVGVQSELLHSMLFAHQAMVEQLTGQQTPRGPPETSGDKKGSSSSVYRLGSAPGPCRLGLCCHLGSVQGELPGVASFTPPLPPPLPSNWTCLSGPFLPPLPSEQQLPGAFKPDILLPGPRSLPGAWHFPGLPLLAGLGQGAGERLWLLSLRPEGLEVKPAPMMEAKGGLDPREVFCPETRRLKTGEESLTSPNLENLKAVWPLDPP
# Outline: as §1
# [6] = molecular target: T3, ETV7 (Homo sapiens, UniProt Q9Y603 1-341); conditions: protein: recombinant; tags: N-terminal GST; dsDNA, one strand shown
# T3 sequence: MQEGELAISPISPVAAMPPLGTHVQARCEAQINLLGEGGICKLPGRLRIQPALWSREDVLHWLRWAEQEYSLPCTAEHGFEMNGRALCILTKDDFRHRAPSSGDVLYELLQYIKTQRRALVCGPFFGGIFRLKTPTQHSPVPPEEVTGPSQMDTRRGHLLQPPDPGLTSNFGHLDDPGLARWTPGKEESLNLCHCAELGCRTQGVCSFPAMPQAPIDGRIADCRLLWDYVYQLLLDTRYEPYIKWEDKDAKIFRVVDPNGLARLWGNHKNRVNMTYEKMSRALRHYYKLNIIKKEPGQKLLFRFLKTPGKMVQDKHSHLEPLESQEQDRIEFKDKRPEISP
# Outline: as §1
# [7] = molecular target: T4, GABPA (Homo sapiens, UniProt Q06546 1-454); conditions: protein: recombinant; tags: N-terminal GST; dsDNA, one strand shown
# T4 sequence: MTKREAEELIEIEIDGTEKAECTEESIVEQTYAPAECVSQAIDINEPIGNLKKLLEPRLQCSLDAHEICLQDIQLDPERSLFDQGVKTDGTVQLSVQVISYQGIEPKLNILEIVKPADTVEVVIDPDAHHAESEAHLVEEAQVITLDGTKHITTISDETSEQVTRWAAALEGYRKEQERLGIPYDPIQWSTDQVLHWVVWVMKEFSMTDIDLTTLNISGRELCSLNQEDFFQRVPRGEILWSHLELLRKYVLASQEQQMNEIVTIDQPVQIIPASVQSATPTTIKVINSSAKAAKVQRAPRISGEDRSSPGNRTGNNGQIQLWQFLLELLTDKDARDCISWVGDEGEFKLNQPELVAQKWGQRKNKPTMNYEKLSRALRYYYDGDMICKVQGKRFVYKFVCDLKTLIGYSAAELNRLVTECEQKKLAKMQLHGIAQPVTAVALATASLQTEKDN
# Outline: as §1
# [8] = molecular target: T5, ERG (Homo sapiens, UniProt P11308 1-479); conditions: protein: recombinant; tags: N-terminal GST; dsDNA, one strand shown
# T5 sequence: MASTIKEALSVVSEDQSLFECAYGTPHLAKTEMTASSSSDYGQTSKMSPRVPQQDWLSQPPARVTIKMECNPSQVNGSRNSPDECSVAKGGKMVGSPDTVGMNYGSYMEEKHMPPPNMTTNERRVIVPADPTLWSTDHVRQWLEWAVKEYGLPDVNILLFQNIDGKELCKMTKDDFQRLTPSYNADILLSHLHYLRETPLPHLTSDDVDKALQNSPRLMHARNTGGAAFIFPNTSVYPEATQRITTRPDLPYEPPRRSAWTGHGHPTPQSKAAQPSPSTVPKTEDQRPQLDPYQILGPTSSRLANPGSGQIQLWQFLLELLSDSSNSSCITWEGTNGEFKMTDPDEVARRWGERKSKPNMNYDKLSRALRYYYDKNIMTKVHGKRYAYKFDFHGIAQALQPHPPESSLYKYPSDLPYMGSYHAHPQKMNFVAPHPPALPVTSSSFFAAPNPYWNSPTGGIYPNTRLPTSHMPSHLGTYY
# Outline: as §1
# [9] = molecular target: SPI1 (Homo sapiens, UniProt P17947 1-270); conditions: protein: recombinant; tags: N-terminal GST; dsDNA, one strand shown
# Outline: as §1
# [10] = molecular target: SPIB (Homo sapiens, UniProt Q01892 1-262); conditions: protein: recombinant; tags: N-terminal GST; dsDNA, one strand shown
# Outline: as §1
# [11] = molecular target: T6, ELK3 (Homo sapiens, UniProt P41970 1-407); conditions: protein: recombinant; tags: N-terminal GST; dsDNA, one strand shown
# T6 sequence: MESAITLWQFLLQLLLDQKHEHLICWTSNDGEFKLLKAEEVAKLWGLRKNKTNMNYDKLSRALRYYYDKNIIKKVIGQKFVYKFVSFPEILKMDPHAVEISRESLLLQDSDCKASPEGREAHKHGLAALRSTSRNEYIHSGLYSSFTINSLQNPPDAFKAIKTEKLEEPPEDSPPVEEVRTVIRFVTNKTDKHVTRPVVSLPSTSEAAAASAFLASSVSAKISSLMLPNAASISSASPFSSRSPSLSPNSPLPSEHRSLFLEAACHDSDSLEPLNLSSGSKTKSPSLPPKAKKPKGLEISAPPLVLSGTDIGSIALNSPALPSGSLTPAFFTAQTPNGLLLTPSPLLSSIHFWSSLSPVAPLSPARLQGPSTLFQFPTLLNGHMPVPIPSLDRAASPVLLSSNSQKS
# Outline: as §1
# [12] = molecular target: T7, ELK4 (Homo sapiens, UniProt P28324-2 1-405); conditions: protein: recombinant; tags: N-terminal GST; dsDNA, one strand shown
# T7 sequence: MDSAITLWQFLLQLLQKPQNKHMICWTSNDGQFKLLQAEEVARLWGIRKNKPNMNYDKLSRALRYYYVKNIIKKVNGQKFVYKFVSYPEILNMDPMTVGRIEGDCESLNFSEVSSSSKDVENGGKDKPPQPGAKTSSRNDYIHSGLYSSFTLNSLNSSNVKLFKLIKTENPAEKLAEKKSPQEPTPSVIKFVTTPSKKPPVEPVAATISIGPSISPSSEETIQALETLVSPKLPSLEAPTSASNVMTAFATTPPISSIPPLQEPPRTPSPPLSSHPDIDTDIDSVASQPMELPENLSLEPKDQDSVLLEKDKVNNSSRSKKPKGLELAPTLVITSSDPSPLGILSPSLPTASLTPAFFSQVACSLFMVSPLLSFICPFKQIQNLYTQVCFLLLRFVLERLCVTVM
# Outline: as §1
# [13] = molecular target: T8, ETV2 (Homo sapiens, UniProt O00321 1-342); conditions: protein: recombinant; tags: N-terminal GST; dsDNA, one strand shown
# T8 sequence: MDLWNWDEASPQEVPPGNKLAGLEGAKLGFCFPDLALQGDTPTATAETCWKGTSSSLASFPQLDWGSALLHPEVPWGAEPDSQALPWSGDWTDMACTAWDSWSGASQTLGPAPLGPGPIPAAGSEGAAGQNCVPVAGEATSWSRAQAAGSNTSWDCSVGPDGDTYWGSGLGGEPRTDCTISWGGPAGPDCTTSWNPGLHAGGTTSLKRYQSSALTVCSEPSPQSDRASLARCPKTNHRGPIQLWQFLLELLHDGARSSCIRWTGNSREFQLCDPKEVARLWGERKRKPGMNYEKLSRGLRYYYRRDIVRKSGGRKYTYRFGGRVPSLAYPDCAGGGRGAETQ
# Outline: as §1
# [14] = molecular target: T9, ELF3 (Homo sapiens, UniProt P78545 1-371); conditions: protein: recombinant; tags: N-terminal GST; dsDNA, one strand shown
# T9 sequence: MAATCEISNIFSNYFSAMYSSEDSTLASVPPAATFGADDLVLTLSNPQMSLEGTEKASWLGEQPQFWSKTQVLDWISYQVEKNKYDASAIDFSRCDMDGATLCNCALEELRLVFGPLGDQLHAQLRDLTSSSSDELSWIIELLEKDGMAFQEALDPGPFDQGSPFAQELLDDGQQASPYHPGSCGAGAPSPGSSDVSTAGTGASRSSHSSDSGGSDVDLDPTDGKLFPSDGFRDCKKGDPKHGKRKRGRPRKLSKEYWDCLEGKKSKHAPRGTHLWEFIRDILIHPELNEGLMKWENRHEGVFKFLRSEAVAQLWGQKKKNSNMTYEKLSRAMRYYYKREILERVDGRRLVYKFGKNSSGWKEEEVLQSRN
# Outline: as §1
# [15] = molecular target: T10, ETS2 (Homo sapiens, UniProt P15036 1-469); conditions: protein: recombinant; tags: N-terminal GST; dsDNA, one strand shown
# T10 sequence: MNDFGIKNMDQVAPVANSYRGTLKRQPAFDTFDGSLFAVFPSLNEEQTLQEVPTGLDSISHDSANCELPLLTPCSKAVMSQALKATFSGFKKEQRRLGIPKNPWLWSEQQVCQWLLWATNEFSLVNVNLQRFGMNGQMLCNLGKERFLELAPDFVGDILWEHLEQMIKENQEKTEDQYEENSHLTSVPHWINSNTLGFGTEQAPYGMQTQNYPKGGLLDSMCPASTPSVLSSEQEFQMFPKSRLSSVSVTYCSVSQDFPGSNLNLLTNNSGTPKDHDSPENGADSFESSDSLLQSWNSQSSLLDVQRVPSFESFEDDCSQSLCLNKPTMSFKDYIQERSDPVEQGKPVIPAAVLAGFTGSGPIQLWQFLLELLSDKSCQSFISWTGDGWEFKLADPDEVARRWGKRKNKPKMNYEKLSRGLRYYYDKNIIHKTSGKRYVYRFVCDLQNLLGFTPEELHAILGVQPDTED
# Outline: as §1
# [16] = molecular target: T11, ELF5 (Homo sapiens, UniProt Q9UKW6-2 1-255); conditions: protein: recombinant; tags: N-terminal GST; dsDNA, one strand shown
# T11 sequence: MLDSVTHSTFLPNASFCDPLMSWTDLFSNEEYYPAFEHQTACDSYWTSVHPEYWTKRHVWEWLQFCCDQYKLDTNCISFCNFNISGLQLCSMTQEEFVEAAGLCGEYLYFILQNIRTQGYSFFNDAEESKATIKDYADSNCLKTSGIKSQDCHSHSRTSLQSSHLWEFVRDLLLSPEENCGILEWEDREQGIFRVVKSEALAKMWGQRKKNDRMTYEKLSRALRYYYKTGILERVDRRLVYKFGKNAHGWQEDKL
# Outline: as §1
# Chain of HSF1 (Q00613 whole entry, the tested form may be a part): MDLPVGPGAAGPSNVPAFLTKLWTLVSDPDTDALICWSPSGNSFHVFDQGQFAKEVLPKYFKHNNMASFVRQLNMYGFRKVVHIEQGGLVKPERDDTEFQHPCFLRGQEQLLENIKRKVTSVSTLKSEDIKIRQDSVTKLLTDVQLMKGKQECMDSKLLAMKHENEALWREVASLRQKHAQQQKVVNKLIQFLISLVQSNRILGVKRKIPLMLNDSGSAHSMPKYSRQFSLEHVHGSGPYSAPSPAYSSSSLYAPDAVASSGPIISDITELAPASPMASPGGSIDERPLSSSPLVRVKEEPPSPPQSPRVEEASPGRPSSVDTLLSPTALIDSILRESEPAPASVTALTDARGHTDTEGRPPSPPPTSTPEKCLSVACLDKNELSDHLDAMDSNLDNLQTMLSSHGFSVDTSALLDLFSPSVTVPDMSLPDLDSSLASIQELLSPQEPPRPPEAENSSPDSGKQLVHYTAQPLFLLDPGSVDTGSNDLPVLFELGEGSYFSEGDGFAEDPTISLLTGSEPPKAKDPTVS
# Chain of ELF4 (Q99607 whole entry): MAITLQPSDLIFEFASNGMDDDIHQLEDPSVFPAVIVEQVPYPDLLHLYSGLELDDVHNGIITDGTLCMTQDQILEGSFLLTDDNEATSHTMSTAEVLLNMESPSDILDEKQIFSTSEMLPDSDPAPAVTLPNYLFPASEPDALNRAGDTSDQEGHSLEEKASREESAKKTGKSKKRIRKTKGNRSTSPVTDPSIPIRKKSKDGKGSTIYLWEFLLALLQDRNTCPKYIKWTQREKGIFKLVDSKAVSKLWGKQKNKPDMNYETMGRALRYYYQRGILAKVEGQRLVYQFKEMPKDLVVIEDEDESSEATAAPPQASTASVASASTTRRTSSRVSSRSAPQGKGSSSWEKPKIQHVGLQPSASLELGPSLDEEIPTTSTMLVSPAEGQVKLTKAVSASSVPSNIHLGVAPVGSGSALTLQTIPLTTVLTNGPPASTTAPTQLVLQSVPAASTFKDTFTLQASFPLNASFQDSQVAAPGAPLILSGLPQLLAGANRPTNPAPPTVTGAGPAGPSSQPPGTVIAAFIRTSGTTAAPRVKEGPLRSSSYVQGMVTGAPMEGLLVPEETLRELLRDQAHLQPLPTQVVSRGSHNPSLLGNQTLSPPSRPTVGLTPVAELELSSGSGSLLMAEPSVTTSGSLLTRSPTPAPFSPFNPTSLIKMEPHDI
# Chain of CRX (O43186 whole entry): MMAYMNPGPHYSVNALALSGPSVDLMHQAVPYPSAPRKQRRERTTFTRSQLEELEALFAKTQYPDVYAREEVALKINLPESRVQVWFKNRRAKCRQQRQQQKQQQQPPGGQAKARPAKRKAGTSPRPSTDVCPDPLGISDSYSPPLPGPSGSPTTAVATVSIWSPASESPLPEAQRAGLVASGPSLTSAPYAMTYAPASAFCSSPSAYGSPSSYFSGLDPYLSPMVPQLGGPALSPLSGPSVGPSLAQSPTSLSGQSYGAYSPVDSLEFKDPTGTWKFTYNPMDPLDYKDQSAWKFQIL
# Chain of SPIB (Q01892 whole entry): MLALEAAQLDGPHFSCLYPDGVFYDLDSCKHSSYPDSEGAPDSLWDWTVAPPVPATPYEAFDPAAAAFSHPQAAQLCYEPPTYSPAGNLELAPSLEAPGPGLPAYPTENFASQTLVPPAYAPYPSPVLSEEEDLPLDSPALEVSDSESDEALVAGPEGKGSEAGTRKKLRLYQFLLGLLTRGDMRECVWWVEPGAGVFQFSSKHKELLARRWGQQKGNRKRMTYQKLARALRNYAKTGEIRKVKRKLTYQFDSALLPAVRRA
sequence,measurement,setting,value
TCAGAA,binding signal,[1],"1.26 fold enrichment (6-mer frequency, TF over GST control)"
same,binding signal,[2],"1 fold enrichment (6-mer frequency, TF over GST control)"
same,binding signal,[3],"1.12 fold enrichment (6-mer frequency, TF over GST control)"
ACGAAG,binding signal,[1],"1.06 fold enrichment (6-mer frequency, TF over GST control)"
same,binding signal,[2],"1.01 fold enrichment (6-mer frequency, TF over GST control)"
same,binding signal,[4],"1.02 fold enrichment (6-mer frequency, TF over GST control)"
same,binding signal,[5],"1 fold enrichment (6-mer frequency, TF over GST control)"
same,binding signal,[6],"1.07 fold enrichment (6-mer frequency, TF over GST control)"
GCGATA,binding signal,[7],"1 fold enrichment (6-mer frequency, TF over GST control)"
same,binding signal,[8],"1 fold enrichment (6-mer frequency, TF over GST control)"
same,binding signal,[9],"1.03 fold enrichment (6-mer frequency, TF over GST control)"
same,binding signal,[10],"1.02 fold enrichment (6-mer frequency, TF over GST control)"
same,binding signal,[11],"1.1 fold enrichment (6-mer frequency, TF over GST control)"
same,binding signal,[1],"1.06 fold enrichment (6-mer frequency, TF over GST control)"
same,binding signal,[12],"1.07 fold enrichment (6-mer frequency, TF over GST control)"
same,binding signal,[13],"1.11 fold enrichment (6-mer frequency, TF over GST control)"
same,binding signal,[14],"1.02 fold enrichment (6-mer frequency, TF over GST control)"
same,binding signal,[3],"1.11 fold enrichment (6-mer frequency, TF over GST control)"
same,binding signal,[5],"1.03 fold enrichment (6-mer frequency, TF over GST control)"
same,binding signal,[15],"1.04 fold enrichment (6-mer frequency, TF over GST control)"
same,binding signal,[6],"1.06 fold enrichment (6-mer frequency, TF over GST control)"
same,binding signal,[16],"1.02 fold enrichment (6-mer frequency, TF over GST control)"
